Results from PubChem BioAssay (NCI).
This is part of a sample that, as a whole, favours compounds with a hit. Of some 79,000 tested, about 15% had one in any assay. No stated cut-off is given here; in the data, active means growth inhibition above about 70%; inactive means the rest.

How the values were obtained:
[1] = NCI Yeast Anticancer Drug Screen. Data for the rad50 strain (AID 155);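 further: 0% = growth of vehicle-only cultures of the same strain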; conditions: S. cerevisiae rad50 strain growth inhibition; at 50.0 µM; stronger effect = higher value
Summary of the method: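 Yeast carrying a defined DNA repair defect were exposed to test compounds, and growth was compared with vehicle-treated controls to give percent inhibition.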

[2] = NCI Yeast Anticancer Drug Screen. Data for the mec2-1 strain (AID 157); conditions: S. cerevisiae mec2-1 strain, at 50.0 µM, stronger effect = higher value
Summary of the method: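 Yeast mec2-1 mutant treated with compound. Readout: growth inhibition vs vehicle controls.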

[3] = NCI Yeast Anticancer Drug Screen. Data for the sgs1 mgt1 strain (AID 161);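 further: 0% = growth of cultures given vehicle only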; conditions: S. cerevisiae sgs1 mgt1 strain, at 50.0 µM, stronger effect = higher value
Summary of the method: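 Genetically altered yeast, compound exposure, growth inhibition relative to vehicle.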

[4] = NCI Yeast Anticancer Drug Screen. Data for the cln2 rad14 strain (AID 165);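 further: 0% = growth equal to vehicle treated cultures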; conditions: S. cerevisiae cln2 rad14 strain, at 50.0 µM, stronger effect = higher value
Summary of the method: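 cln2 rad14 yeast strain; compound exposure; growth inhibition read vs vehicle controls.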

[5] = NCI Yeast Anticancer Drug Screen. Data for the bub3 strain (AID 167); conditions: S. cerevisiae bub3 mutant strain, at 50.0 µM, stronger effect = higher value
Summary of the method: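 Compounds were applied to a genetically altered yeast strain carrying a cell-cycle control defect. Growth inhibition was scored against vehicle-treated controls.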

[6] = NCI Yeast Anticancer Drug Screen. Data for the mlh1 rad18 strain (AID 175); conditions: S. cerevisiae mlh1 rad18 strain growth inhibition; at 50.0 µM; stronger effect = higher value
Summary of the method: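 Yeast w/ defined DNA-repair lesions; compound exposure; growth vs vehicle controls → % inhibition.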

Measured: growth inhibition

CCC(=O)C(C)C(=O)N(CC(C)C)CC(C)C (stereo unspecified)
inactive: [1] -12.7% | [2] -6.85% | [3] -5.3% | [4] -11.8% | [5] -0.2% | [6] -19.8%

CC(=O)OCC1OC(n2cc(F)c(=O)[nH]c2=O)C(NC(=O)N(CCCl)N=O)C(OC(C)=O)C1OC(C)=O (stereo unspecified)
inactive: [1] 2.4% | [2] -13.9% | [3] 12.8% | [4] 10.8% | [5] 0.9% | [6] -5.85%

CN(C)C(=O)CC(O)c1ccccc1 (stereo unspecified)
inactive: [1] 13.9% | [2] -9.95% | [3] 1.6% | [4] -30.2% | [5] -2.55% | [6] 4.75%

COc1ccccc1CNCCCCCNCCCCCCCCCCNCCCCCNCc1ccccc1OC
inactive: [1] -32.4% | [2] -11.1% | [3] -27.9% | [4] -9.1% | [5] -22% | [6] -36.5%

COc1ccccc1C(=O)N/N=C/c1ccc(O)cc1
inactive: [1] 0% | [2] 22.6% | [3] 15.3% | [4] -2.7% | [5] 16.6% | [6] 19.9%

CCOC(=O)/C(=C\c1ccccc1)C(=O)O
inactive: [1] -6.75% | [2] -29.9% | [3] -6.25% | [4] 26% | [5] -21.9% | [6] -1.8%

CCCC(=O)Oc1ccc(Cl)cc1
inactive: [1] 12.9% | [2] -4.45% | [3] 1.35% | [4] 20.1% | [5] 1.45% | [6] -6.65%

CCC(C)C(N)C1=NC(C(=O)NC(CC(C)C)C(=O)NC(CCC(=O)O)C(=O)NC(C(=O)NC2CCCCNC(=O)C(CC(N)=O)NC(=O)C(CC(=O)O)NC(=O)C(Cc3cnc[nH]3)NC(=O)C(Cc3ccccc3)NC(=O)C(C(C)CC)NC(=O)C(CCCN)NC2=O)C(C)CC)CS1 (stereo unspecified)
inactive: [1] 12.9% | [2] -24.9% | [3] 0.2% | [4] 25.6% | [5] -15.2% | [6] -7.3%

CCOC(=O)/C(=C\c1cc(C)c(OC(C)=O)c(OC)c1)NC(=O)c1ccccc1
inactive: [1] -17.1% | [2] -15.2% | [3] -11.1% | [4] 0.1% | [5] -3.45% | [6] -4.25%

COC(=O)Cc1ccccc1-n1nccc1S(C)=O (stereo unspecified)
inactive: [1] 10.2% | [2] -5.05% | [3] 14.3% | [4] -7.65% | [5] 8.6% | [6] 7.45%

Cc1cccc(N=Cc2ccc(N(CCC#N)S(=O)(=O)c3ccccc3)cc2C)c1
inactive: [1] -34.5% | [2] -16.6% | [3] -54.9% | [4] -8.35% | [5] -10.9% | [6] -9.2%

CCOC(=O)c1ccc(Nc2nc3ccc(C(F)(F)F)cc3nc2C(=O)OCC)cc1
inactive: [1] -24.6% | [2] 3% | [3] -11.9% | [4] -12.9% | [5] -6.2% | [6] -12.2%

CSc1ccc(OC(=O)Nc2cc(Cl)ccc2C)cc1
inactive: [1] 4.35% | [2] 14.8% | [3] 25.9% | [4] -0.6% | [5] 38% | [6] 5.75%

CC(C)(C)C1=CC(=N/S(=O)(=O)c2ccccc2)/C(N=[N+]=[N-])=C(Cl)C/1=N\S(=O)(=O)c1ccccc1
inactive: [1] 54.8% | [2] 27.4% | [3] 48.2% | [4] 14% | [5] 23.6% | [6] 39%

Cc1ccc2cccc(N)c2n1
inactive: [1] 21.4% | [2] -0.15% | [3] -8% | [4] -33.5% | [5] 18% | [6] 7.2%

N#Cc1ccc(OCCCOc2ccc(C#N)cc2)cc1
inactive: [1] 8.15% | [2] 12.2% | [3] 9.65% | [4] 5.3% | [5] 46.2% | [6] -4.15%

O=c1[nH]cc(COCC(F)(F)C(F)(F)C(F)(F)C(F)F)c(=O)[nH]1
inactive: [1] -1.35% | [2] -14.9% | [3] -3.7% | [4] 0.5% | [5] -17.5% | [6] 1.2%

C=CCN(N=O)C(=O)NCCCCC(NC(C)=O)C(=O)NCc1ccccc1 (stereo unspecified)
inactive: [1] -10.2% | [2] -22.6% | [3] -21.9% | [4] -6.3% | [5] 5.1% | [6] -14%

O=C(CCc1nnc2s/c(=C\c3ccccc3)c(=O)n12)Nc1cc(Cl)ccc1Cl
inactive: [1] -30.9% | [2] -1.6% | [3] -18.4% | [4] 16.4% | [5] 4.95% | [6] -1.45%

NNC(=O)/C(=C/c1ccc(Cl)cc1Cl)NC(=O)c1ccccc1
inactive: [1] 45% | [2] 35.3% | [3] 39.3% | [4] 60.4% | [5] 66.8% | [6] 54.5%

C(CCc1nnc2c(n1)CCCC2)Cc1nnc2c(n1)CCCC2
inactive: [1] -7.6% | [2] -17.9% | [3] -1.05% | [4] -12.1% | [5] 10.1% | [6] -2.4%

CN(CCC(=O)c1ccc2ccccc2c1)Cc1ccccc1
inactive: [1] 16.4% | [2] 3% | [3] 27.4% | [4] -1.45% | [5] 8% | [6] 20.7%

COc1ccc(C=O)c(C)c1
inactive: [1] -4.05% | [2] -30.1% | [3] 4.15% | [4] 15.3% | [5] -15.8% | [6] -5.45%

Oc1ccccc1C=Nc1ccccc1N=Cc1ccccc1O.[Zn]
inactive: [1] 6.45% | [2] 4% | [3] -3.45% | [4] 26.5% | [5] -4.05% | [6] 12.9%

CCOC(=O)C(NC(=O)c1ccccc1)C1NC(C(=O)O)C(C)(C)S1 (stereo unspecified)
inactive: [1] -23.1% | [2] 5.6% | [3] -5.1% | [4] -21.8% | [5] 0.8% | [6] 3.55%

CN1COc2c(ccc3c4c(ccc23)CN(C)CO4)C1
inactive: [1] 3.15% | [2] 17.9% | [3] 16.6% | [4] -47% | [5] 1.75% | [6] 35.4%

COC(=O)c1cn[nH]c1CC(N)=O
inactive: [1] 35.9% | [2] 11.5% | [3] 25.1% | [4] -17.1% | [5] 12.3% | [6] 19.9%

COc1ccc(CCn2nccc2C)cc1
inactive: [1] -60.9% | [2] -4% | [3] -4.3% | [4] -17.9% | [5] -9.4% | [6] -18.4%

OCCOc1ccc(Cl)cc1Cl
inactive: [1] -6% | [2] -32% | [3] -18.2% | [4] -2.85% | [5] -0.8% | [6] 9.05%

O=C(Cc1nc2ccccc2o1)C(=O)Nc1ccc(Cl)cc1Cl
inactive: [1] 10.7% | [2] -4.6% | [3] 0.8% | [4] 17.1% | [5] -15.7% | [6] 16.2%

S=c1nc(-c2ccnc(-c3nc(=S)[nH][nH]3)c2)[nH][nH]1
inactive: [1] -18.4% | [2] -18.4% | [3] -18.8% | [4] 43.7% | [5] -9.75% | [6] -43.7%

O=S(=O)(OCC1CC2C=CC1C2)c1ccc(Br)cc1 (stereo unspecified)
inactive: [1] -15.6% | [2] 7.45% | [3] -3.7% | [4] 6.85% | [5] 54.9% | [6] 3.65%

COc1cc2c(cc1O)[C@@H]1Cc3c(cc(OC)c(OC)c3Oc3cc4c(cc3OC)CCN(C)[C@@H]4Cc3ccc(O)cc3)[C@H](C2)N1C
inactive: [1] 14.9% | [2] 8.75% | [3] 0.15% | [4] 12.1% | [5] -10.4% | [6] -56%

Cc1no[n+]([O-])c1C(=O)NN
inactive: [1] 6.35% | [2] 6.6% | [3] -14.3% | [4] -46.8% | [5] -20.1% | [6] -12.4%

NC(=O)C1N=NSC1NC(=O)c1ccc([N+](=O)[O-])cc1 (stereo unspecified)
inactive: [1] 1.8% | [2] -5.6% | [3] -8.9% | [4] 6.65% | [5] -9.15% | [6] 5.45%

ClC1CC2CC1C1COCC21 (stereo unspecified)
inactive: [1] 8.9% | [2] -5.35% | [3] -3.85% | [4] -16.2% | [5] -12.6% | [6] -8.9%

Nc1ncnc2c1ccn2Cc1c(F)cccc1Cl
inactive: [1] -0.8% | [2] -7.3% | [3] -10.9% | [4] -1.2% | [5] 6.05% | [6] -13.6%

N#C/C(=C/NC(=S)Nc1ccccc1)C(N)=O
inactive: [1] -31.6% | [2] -30.8% | [3] -26.8% | [4] -20% | [5] -15.7% | [6] -16.5%

CCc1nc(N)nc(N)c1-c1ccc(OC)c(N)c1
inactive: [1] 22.4% | [2] 28.1% | [3] 22.6% | [4] 35.7% | [5] 13.6% | [6] 43.4%

COc1cc2cnc(-c3ccncc3)c(O)c2cc1OC
inactive: [1] 30.9% | [2] 40.6% | [3] 37.2% | [4] 1.9% | [5] 36.2% | [6] 28.6%

c1ccc2c3nnc(c2c1)SCCSCCCSCCS3
inactive: [1] -24.4% | [2] -31.4% | [3] -2.2% | [4] -5.25% | [5] 8.65% | [6] -30.4%
